LEDGF integ inh: blockers of LEDGF/p75-dependent integrase strand transfer – biochemical, TR-FRET, high throughput, primary screen; TR-FRET IN-LEDGF/p75 DNA integration, Eu/Cy5; inhibition, % at 3.7 µM; HIV-1 integrase (with human LEDGF/p75); 370,000 tested, 0.64% active;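 active = inhibition above the screen-wide mean plus 3 SD, cut at about 13% in these data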;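 note: signal is the Cy5 over europium emission ratio at 671 and 618 nm; 0% = plate median of compound wells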
proKLK7 act: proKLK7 zymogen activators, primary screen, biochemical, fluorescence intensity. AID 652039, 2013. purified proKLK7, EDANS-DABCYL substrate fluorescence; 100% is mature enzyme control, 0% vehicle. activation, % at 7 µM. 370,000 tested, 0.9% active. Kallikrein-7 (Homo sapiens), P49862;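 active = activation above the mean of all tested compounds plus 3 SD, computed per campaign excluding outliers beyond control limits, cut at about 13% in these data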
MBD2 inh: inhibitors of MBD2 binding to methylated DNA, primary screen, biochemical, TR-FRET, DNA-binding domain, human | MBD2 binding to methylated oligonucleotide | 370,000 tested, 0.31% active | inhibition, % at 4.4 µM | AID 686964, 2013; in the data active = inhibition above about 13%
Target sequence (Q9UBB5 whole entry, looked up, the tested form may be a part): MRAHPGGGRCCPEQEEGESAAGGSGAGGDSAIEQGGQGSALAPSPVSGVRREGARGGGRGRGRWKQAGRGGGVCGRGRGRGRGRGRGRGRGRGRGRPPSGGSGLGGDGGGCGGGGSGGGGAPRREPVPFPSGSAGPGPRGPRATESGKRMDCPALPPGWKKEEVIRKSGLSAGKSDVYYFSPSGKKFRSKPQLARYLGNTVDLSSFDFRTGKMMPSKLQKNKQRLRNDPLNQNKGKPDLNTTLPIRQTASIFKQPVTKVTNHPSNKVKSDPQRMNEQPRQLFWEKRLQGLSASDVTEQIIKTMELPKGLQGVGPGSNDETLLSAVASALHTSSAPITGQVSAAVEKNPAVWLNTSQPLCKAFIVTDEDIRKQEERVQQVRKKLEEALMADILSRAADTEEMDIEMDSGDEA
Neddylation inh: inhibitors of cullin neddylation, primary screen, biochemical, TR-FRET, uHTS, NAE and Ubc12; NEDD8-conjugating enzyme Ubc12 (Homo sapiens) + NEDD8-activating enzyme E1 regulatory …; calls only at 25 µM; 360,000 tested, 0.58% active; AID 651699, 2012; in the data active = inhibition above about 36%
Rin1-Abl PPI inh: inhibitors of Rin1-Abl protein binding, primary screen, biochemical, TR-FRET; Tyrosine-protein kinase ABL1 (Homo sapiens) + Ras and Rab interactor 1 (Homo sapiens), …; inhibition, % at 7.35 µM; 360,000 tested, 0.4% active; AID 588664, 2011; in the data active = inhibition above about 5%, passing the limit was not always enough
UHRF1 MBD2 ctr: UHRF1 methylated DNA binding inhibitors, primary screen, counter-screen for MBD2 inhibitor project, biochemical, TR-FRET, human UHRF1, single concentration; E3 ubiquitin-protein ligase UHRF1 (Homo sapiens), Q96T88; UHRF1 binding to methylated oligo; inhibition, % at 4.4 µM; 370,000 tested, 0.75% active; AID 687016, 2013; in the data active = inhibition above about 21%;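 note: UHRF1 SRA domain binding a hemimethylated CpG hairpin DNA probe; 0% = median of test compound wells and 100% = reference inhibitor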
Neddyl inh conf: blockade of NEDD8 conjugation to cullin – biochemical, TR-FRET, single concentration, confirmation; shares compounds with Neddylation inh; 1,800 tested, 13% active; TR-FRET cullin neddylation biochemical assay; calls only at 25 µM; in the data active = inhibition above about 40%;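 note: neddylation substrate is the cullin 1 ring ligase complex with SKP2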
An asterisk follows results filed as active. Sampled rows, rich in hits. Any-hit rate of the full collection: about 3.1%.

`O=C(N/N=C/c1ccccc1O)C1(O)c2ccccc2-c2ccccc21` gave LEDGF integ inh -4, proKLK7 act -31, MBD2 inh 1, Neddylation inh active, Rin1-Abl PPI inh -1, UHRF1 MBD2 ctr -2 and Neddyl inh conf inactive.
`Oc1ccccc1C=NNc1nc2ccccc2s1` gave LEDGF integ inh -2, proKLK7 act -6, MBD2 inh -3, Neddylation inh active, Rin1-Abl PPI inh 1, UHRF1 MBD2 ctr -2 and Neddyl inh conf inactive.
For CN1CCCC1CCNc1ccc2sc3ccccc3c(=O)c2c1 (configuration not stated) the results were LEDGF integ inh 1, proKLK7 act 0, MBD2 inh -11, Neddylation inh inactive, Rin1-Abl PPI inh -11 and UHRF1 MBD2 ctr -13.
`Cn1cncc1C#Cc1ccc2cc(CCO)oc(=O)c2c1` gave LEDGF integ inh 0, proKLK7 act -1, MBD2 inh 1, Neddylation inh active, Rin1-Abl PPI inh -1, UHRF1 MBD2 ctr -11 and Neddyl inh conf inactive.
`Cc1cc(Cl)ccc1OCCCC(=O)NCCCn1ccnc1` gave LEDGF integ inh -6, proKLK7 act 0, MBD2 inh 2, Neddylation inh inactive, Rin1-Abl PPI inh -1 and UHRF1 MBD2 ctr 0.
CCN(CC)S(=O)(=O)c1cccc(-c2nn(-c3ccccc3)cc2/C=C(\C#N)C(=O)NCc2ccco2)c1 was read as LEDGF integ inh 0, proKLK7 act 0, MBD2 inh -1, Neddylation inh active, Rin1-Abl PPI inh -1, UHRF1 MBD2 ctr 1 and Neddyl inh conf inactive.
`CC(C)(C)N(Cc1cn(CC2CCCCC2)nn1)S(=O)(=O)c1ccc(F)cc1Br` gave LEDGF integ inh 7, proKLK7 act 0, MBD2 inh 1 and UHRF1 MBD2 ctr -2.
C/C(=N\NC(=O)c1cccc(S(=O)(=O)Nc2cccc(Cl)c2)c1)c1cccs1 was read as LEDGF integ inh -6, proKLK7 act 0, MBD2 inh -4, Neddylation inh active, Rin1-Abl PPI inh -2, UHRF1 MBD2 ctr 0 and Neddyl inh conf inactive.
Screening CC1CCCCN1CCNC(=O)Cn1nc(-c2ccccc2)ccc1=O (configuration not stated) returned LEDGF integ inh -1, proKLK7 act 0, MBD2 inh -1, Neddylation inh inactive, Rin1-Abl PPI inh 1 and UHRF1 MBD2 ctr -3.
For O=C(c1cccc(S(=O)(=O)N2CCOCC2)c1)N1CCCCCC1 the results were LEDGF integ inh 3, proKLK7 act 0, MBD2 inh 1, Neddylation inh inactive, Rin1-Abl PPI inh -4 and UHRF1 MBD2 ctr 40*.
O=C(CCN1C(=O)S/C(=C/c2ccc(F)cc2)C1=O)Nc1ccc(O)c(C(=O)O)c1 was read as LEDGF integ inh 2, proKLK7 act 0, MBD2 inh -5, Neddylation inh active, Rin1-Abl PPI inh 4, UHRF1 MBD2 ctr -3 and Neddyl inh conf inactive.
For C[C@H](O)[C@@H]1CN2CCc3c([nH]c4cccc(-c5ccccc5)c34)[C@@H]2C[C@@H]1N(C)C(=O)c1ccco1 the results were LEDGF integ inh 2, proKLK7 act 1, MBD2 inh -10 and UHRF1 MBD2 ctr -5.
Screening COc1ccc(S(=O)(=O)n2ccnc2)c2cccnc12 returned LEDGF integ inh 1, proKLK7 act 4, MBD2 inh -3, Rin1-Abl PPI inh 2 and UHRF1 MBD2 ctr 22*.
For COc1ccccc1NS(=O)(=O)c1ccc(C)c(C(=O)NCc2cccnc2)c1 the results were LEDGF integ inh 3, proKLK7 act 0, MBD2 inh -8, Neddylation inh inactive, Rin1-Abl PPI inh -1 and UHRF1 MBD2 ctr -2.
